Measurements reported in the supplement of paper PMC13380429.

Tested on: Vero E6 infected with SARS-CoV-2
Experiment: inhibition of SARS-CoV-2 cytopathic effect; higher = more antiviral protection, active = above 15
Settings: 48 h

Measured: inhibition of SARS-CoV-2 cytopathic effect

CC(C)Cc1ccc(C(C)C(=O)NO)cc1 (stereo not given) [ibuproxam]
inactive: 1 nM 1.38% | 8.33 nM 1.54% | 100 nM 0.99% | 833.33 nM 2.87% | 10000 nM 1.73%

CC1Nc2ccc(Cl)cc2S(=O)(=O)N1 (stereo not given)
inactive: 1 nM 0.09% | 8.33 nM 1.51% | 100 nM -2.37% | 833.33 nM 1.75% | 10000 nM 2.76%

O=C(COc1ccc(C(=O)c2ccccc2)cc1)NC1CCN(Cc2ccccc2)CC1 [adiporon]
inactive: 1 nM -2.19% | 8.33 nM -0.76% | 100 nM 0.29% | 833.33 nM 0.19% | 10000 nM -1.05%

Cn1c(=O)[nH]c2ncn(C)c2c1=O [paraxanthine]
inactive: 1 nM 1.63% | 8.33 nM 1.68% | 100 nM 0.01% | 833.33 nM 2.99% | 10000 nM -0.26%

CCC(C)(Oc1ccc(C2(c3ccc(OC(C)(CC)C(=O)O)cc3)CCCCC2)cc1)C(=O)O (stereo not given) [clinofibrate]
inactive: 1 nM -0.17% | 8.33 nM -1.53% | 100 nM -1.92% | 833.33 nM -1.83% | 10000 nM 0.41%

C[C@@H](c1nc(-c2ccc(C#N)cc2)cs1)[C@](O)(Cn1cncn1)c1ccc(F)cc1F [ravuconazole]
inactive: 1 nM -0.11% | 8.33 nM -0.67% | 100 nM -0.09% | 833.33 nM -0.86% | 10000 nM 0.29%

O=C(CCCN1CC=C(n2c(=O)[nH]c3ccccc32)CC1)c1ccc(F)cc1 [droperidol]
inactive: 1 nM -0.89% | 8.33 nM 3.34% | 100 nM 0.3% | 833.33 nM -0.44% | 10000 nM -2%

CC(C)(C)C1CCc2c(sc(NC(=O)c3ccco3)c2C(=O)O)C1 (stereo not given)
inactive: 1 nM 0.37% | 8.33 nM 3.15% | 100 nM 1.01% | 833.33 nM 0.8% | 10000 nM -2.29%

O=C1OCCN1/N=C/c1ccc([N+](=O)[O-])o1 [furazolidone]
inactive: 1 nM 2.49% | 8.33 nM 3.22% | 100 nM 2.2% | 833.33 nM 1.08% | 10000 nM 0.23%

CNS(=O)(=O)Nc1nccc(Cc2c(C)c3ccc(Oc4ncccn4)cc3oc2=O)c1F
inactive: 1 nM -0.25% | 8.33 nM -3.18% | 100 nM -10.4% | 833.33 nM -17.5% | 10000 nM -15.7%

CNc1ncc2cc(-c3cc(NC(=O)NCCC(C)(C)C)c(F)cc3C)c(C)nc2n1
inactive: 1 nM 0.87% | 8.33 nM 1.85% | 100 nM 5.54% | 833.33 nM -4.43% | 10000 nM -8.15%

CCCCN(CCCC)CCC(O)c1cc2c(Cl)cc(Cl)cc2c2cc(C(F)(F)F)ccc12 (stereo not given) [halofantrine]
inactive: 1 nM -1.32% | 8.33 nM 2.28% | 100 nM 3.05% | 833.33 nM -1.63% | 10000 nM -1.68%

CC(C)C[C@H](NC(=O)[C@@H]1CCCN1)C(=O)NCC(N)=O [prolylleucylglycinamide]
inactive: 1 nM 0.63% | 8.33 nM 2.46% | 100 nM 1.44% | 833.33 nM 0.51% | 10000 nM 1.22%

CC(C)(C)Sc1c(CC(C)(C)C(=O)O)n(Cc2ccc(Cl)cc2)c2ccc(OCc3ccc4ccccc4n3)cc12 [quiflapon]
inactive: 1 nM 1.81% | 8.33 nM 0.25% | 100 nM -1.43% | 833.33 nM 1.93% | 10000 nM 1.66%

CCCNS(=O)(=O)Nc1ncnc(OCCOc2ncc(Br)cn2)c1-c1ccc(Br)cc1 [macitentan]
inactive: 1 nM 0.7% | 8.33 nM -1.57% | 100 nM -0.9% | 833.33 nM 1.28% | 10000 nM 4.76%

O=C(CCCN1CCC(O)(c2ccc(Cl)cc2)CC1)c1ccc(F)cc1 [haloperidol]
inactive: 1 nM 0.65% | 8.33 nM 1.48% | 100 nM -0.07% | 833.33 nM 0.5% | 10000 nM -1.23%

CC[C@H](C)[C@H](N)C(=O)O [isoleucine]
inactive: 1 nM -1.51% | 8.33 nM -4.12% | 100 nM -0.12% | 833.33 nM 0.05% | 10000 nM 1.97%

O=C(O)COc1cccc(CN(Cc2ccc(-n3cccn3)cc2)S(=O)(=O)c2cccnc2)c1 [taprenepag]
inactive: 1 nM 0.31% | 8.33 nM -1.59% | 100 nM -0.6% | 833.33 nM -0.14% | 10000 nM 0.98%

Nc1nc2[nH]cnc2c(=S)[nH]1 [thioguanine]
inactive: 1 nM -0.56% | 8.33 nM -0.26% | 100 nM 1.4% | 833.33 nM 2.65% | 10000 nM 5.44%

COc1cc2ncn(-c3cc(OCc4ccccc4C(F)(F)F)c(C(N)=O)s3)c2cc1OC
inactive: 1 nM -9.5% | 8.33 nM -5.03% | 100 nM -7.65% | 833.33 nM -5.41% | 10000 nM -1.95%
